This is a sample that favours compounds with a hit; in the whole collection about 3.5% have one here.
Mtb UGM inh – M. tuberculosis UGM enzyme inhibitors, primary screen, biochemical, fluorescence polarization, single point | AID 504406, 2011 | purified UGM, fluorescence polarization probe displacement | actives 0.06% (n = 320,000) | inhibition, % at 10 µM | UDP-galactopyranose mutase (Mycobacterium tuberculosis (strain ATCC 25618 / H37Rv)), …; in the data active means inhibition above about 10%, passing the limit was not always enough
Target sequence (P9WIQ1 whole entry, looked up): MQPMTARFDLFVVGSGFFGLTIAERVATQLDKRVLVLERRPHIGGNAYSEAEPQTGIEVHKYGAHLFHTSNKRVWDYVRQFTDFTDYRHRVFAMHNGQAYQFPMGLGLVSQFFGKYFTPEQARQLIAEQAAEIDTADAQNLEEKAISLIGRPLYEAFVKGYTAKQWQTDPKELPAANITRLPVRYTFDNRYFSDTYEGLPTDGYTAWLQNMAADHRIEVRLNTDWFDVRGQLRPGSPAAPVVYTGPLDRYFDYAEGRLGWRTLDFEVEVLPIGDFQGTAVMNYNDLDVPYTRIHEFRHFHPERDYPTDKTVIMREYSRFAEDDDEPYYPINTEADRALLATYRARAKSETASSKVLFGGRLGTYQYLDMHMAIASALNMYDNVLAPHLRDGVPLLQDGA
GDH-TPI counter-1 – GDH-TPI coupling enzyme inhibitors, primary screen, artefact control for M. tuberculosis FBA inhibitor project, biochemical, absorbance, full deck; GDH-TPI coupled enzyme counterscreen, NADH absorbance; inhibition, % at 4.8 µM; actives 1.2% (n = 360,000); AID 588335, 2011; in the data active means inhibition above about 30%
Rv3671c inh – Rv3671c serine protease inhibitors, primary screen, biochemical, fluorescence polarization, M. tuberculosis H37Rv | inhibition, % at 5.96 µM | actives 0.048% (n = 320,000) | AID 2606, 2010; in the data active means inhibition above about 38%;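 further: extracellular domain of Rv3671c used as enzyme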
Mtb FBA inh – Mtb FBA enzyme inhibitors, primary screen, biochemical, fluorescence, strain H37Rv; actives 2.3% (n = 360,000); inhibition, % at 1 µM; AID 588726, 2011; Fructose-bisphosphate aldolase (Mycobacterium tuberculosis (strain ATCC 25618 / H37Rv)), …; purified M. tuberculosis FBA, fluorescence read-out
Mtb FBA confirm – M. tuberculosis aldolase blockers, biochemical, fluorescence, strain H37Rv, confirmation; actives 78% (n = 5,600); shares compounds with Mtb FBA inh; purified M. tuberculosis FBA, fluorescence read-out; inhibition, % at 1 µM; AID 651616, 2012
GDH-TPI counter-2 – GDH-TPI coupling enzyme inhibitors, artefact control for M. tuberculosis FBA inhibitor project, biochemical, fluorescence, high throughput; shares compounds with Mtb FBA inh; GDH-TPI coupled enzyme counterscreen; inhibition, % at 1 µM; actives 81% (n = 5,600); AID 652141, 2013; in the data active means inhibition above about 10%
GDH-TPI DR – GDH-TPI coupling enzyme inhibitors, dose response, artefact control for M. tuberculosis FBA inhibitor project, biochemical, fluorescence, IC50; actives 79% (n = 170); AID 652145, 2013; IC50, µM; shares compounds with Mtb FBA inh; GDH-TPI coupled enzyme assay, artifact counterscreen; call rule not given here
A number is an active result; – = inactive; · = not tested or not shown; + = active, no number. Unless noted, no stated cut-off is given here; in the data, active means inhibition above about 27%; inactive means the rest.

SMILES	Mtb UGM inh	GDH-TPI counter-1	Rv3671c inh	Mtb FBA inh	Mtb FBA confirm	GDH-TPI counter-2	others
Nc1cc2c(cc1Cl)-c1ccccc1C2=NO	·	–	·	–	·	·
CCCCN(C)C(=O)CCC(=O)Nc1ccc2nc(N3CCN(C)CC3)cc(C)c2c1	–	–	–	28.4	61.1	56.9
CCN1CCN(c2cc(-c3ccccc3)nc3cc(-c4cccc(F)c4)nn23)CC1	–	–	–	42	76	53
CC(C)CC1C(=O)N(Cc2cn(CCC3OCCO3)nn2)CCS(=O)(=O)N1Cc1ccc(-c2cccc(N(C)C)c2)cc1 (configuration not stated)	·	–	·	–	·	·
CCN(CC)C(=O)c1ccc(-c2cccs2)s1	–	–	–	–	·	·
Cc1ccc([C@@H]2CC=C(C(=O)O)[C@H](c3cccc(Cl)c3)N2S(=O)(=O)c2ccccc2C)cc1	–	–	–	–	·	·
CC(=O)N1CCN(Cc2cc(=O)oc3ccc4ccccc4c23)CC1	·	·	·	–	·	·
CCCC(NS(=O)(=O)c1ccc(C)cc1)C(=O)O (configuration not stated)	–	–	–	–	·	·
COc1cc(C(=O)N2CCN(c3cccc(C(F)(F)F)c3)CC2)ccc1OCC(=O)N1CCOCC1	·	–	·	–	·	·
Cc1cc(C)n2nc(SCC(=O)NC3(C#N)CCCCC3)nc2n1	·	–	·	–	·	·
Cc1ccc(-c2nnc3c(C(F)(F)F)nc4ccccc4n23)cc1	–	–	–	60	+	+
O=C(NCCc1ccc(Cl)cc1)c1cc(-c2ccccn2)nc2ccccc12	–	–	–	–	·	·
CC/C(C)=N/N1C(=O)c2ccccc2NC1(C)CC (configuration not stated)	–	–	–	38.0	114.5	126.8
CCCN(CCC)CCNC(=O)c1cc2c(=O)n(C)c3ccccc3c2n1C	–	–	–	30	–	–
COCCNc1oc(/C=C/c2ccc(F)cc2)nc1S(=O)(=O)c1ccccc1	–	–	–	–	·	·
Cc1cccn2c(=O)c3cc(C(=O)NCCN4CCOCC4)c(=N)n(CCc4ccccc4)c3nc12	–	–	–	102	58	55
COc1ccc(C(=O)Nc2ccccc2N2CCCC2)cc1S(=O)(=O)N1CCOCC1	–	–	–	–	·	·
COc1ccc(NC(=O)Oc2cc(C)ccc2C(C)C)cc1	–	–	–	–	·	·
Cc1ccc(S(=O)(=O)c2c(N)n(Cc3ccco3)c3nc4ccccc4nc23)cc1	–	31	–	82	39	30
Cc1cc(OCC(=O)Nc2ccc(S(=O)(=O)N3CCN(C)CC3)cc2)cc(C)c1Cl	–	–	–	–	·	·
Cc1cc(/C=C(\C#N)C(=O)NCc2ccco2)c(C)n1C1CCCC1	–	–	–	–	·	·
COc1cc(/C=N/Nc2ccccc2[N+](=O)[O-])cc(OC)c1O	–	–	–	–	·	·
CCc1ccc(Nc2n[n+](-c3ccccc3)c(-c3ccc(N(CC)CC)cc3)s2)cc1	–	–	–	51.4	36.3	34.8
O=C(c1ccncc1)c1ccc(N2CCN(C3CC(=O)N(Cc4ccccc4)C3=O)CC2)cc1 (configuration not stated)	–	–	–	–	·	·
COc1ccccc1-n1c(=O)[nH]c2c(C(N)=O)nc(-c3cccnc3)nc21	–	–	–	39	–	–
SMILES	Mtb UGM inh	GDH-TPI counter-1	Rv3671c inh	Mtb FBA inh	Mtb FBA confirm	GDH-TPI counter-2	others
N=c1oc2cc(O)ccc2cc1C(=O)Nc1ccc(Br)cc1	–	–	–	73.0	–	15.4
Cc1nnc(SCC(=O)NCc2ccccc2Cl)[nH]c1=O	–	–	–	–	·	·
CN1CCN(C(=O)c2ccc3nc(-c4ccccc4)c(-c4ccccc4)nc3c2)CC1	–	–	–	30.2	168.1	135.2
Cc1ccc(Cn2c(C)c(C(=O)NCc3cccs3)sc2=O)cc1	·	–	·	–	·	·
Cc1ccc(-n2c(N)cc(=O)nc2SCC(=O)NC2CCCCC2)cc1C	–	–	–	–	·	·
COc1ccccc1-n1c(=O)[nH]c2c(C(N)=O)nc(C3CCCCC3)nc21	–	–	–	27	+	+
Cc1ccc(C2OCC(C)([N+](=O)[O-])CO2)cc1 (configuration not stated)	·	–	·	–	·	·
COCCCn1c(C(=O)NCCC2=CCCCC2)cc2c(=O)n3ccccc3nc21	–	–	–	47	48	36
Cc1ccc2nc(C(C)(C)C)c(Cc3cccc(F)c3)n2c1	·	·	·	36	200	172
COc1ccc(-c2nc3ccc(C)cn3c2NCc2ccccc2)cc1SC1CCCCC1	–	–	–	–	·	·
CCCCNc1ncnc2sc3c(c12)CCN(CCC)C3	–	–	–	34	99	89
CCOC(=O)c1[nH]c2ccc(OC)cc2c1N=CN(C)C	–	–	–	39	+	175
CC[C@H](C)Cc1cn([C@@H](CCCCNC(=O)OC(C)(C)C)C(=O)NCCCCCCCCCCC(=O)N2CCN(C(=O)OC(C)(C)C)CC2)nn1	–	–	–	106	66	48
COc1ccc2c(c1)CSC(c1ccccc1)C2=O (configuration not stated)	·	–	·	–	·	·
Cc1cc(C)c2nc(-c3ccccn3)cc(C(=O)NCc3ccco3)c2c1	–	–	–	50.7	+	198.7
COc1ccc(Br)cc1CNC(=O)c1ccc2c(c1)N(C)CCS2	–	–	–	49.9	+	152.4
Cc1ccc2cc(-c3noc(C(C)(C)C)n3)c(=O)[nH]c2c1	–	–	–	30.2	64.8	58.5
Oc1oc(-c2ccccc2)nc1C=Nc1ccccc1	–	–	–	–	·	·
CC1CCN(Cc2c(C(=O)O)nnn2-c2nonc2N)CC1	–	–	–	–	·	·
N#Cc1ccccc1COC(=O)c1cccnc1N	–	–	–	46.0	152.8	96.4
Cc1cc(C)n2cc(CSC3=NCCS3)nc2n1	–	–	–	53	190	155
Clc1ccc(CNc2cnccn2)cc1Cl	–	–	–	61.2	–	–
COc1ccc(/C=C/C(=O)NC(=S)NNC(=O)c2cc(OC)c(OC)c(OC)c2)cc1	–	–	–	–	·	·
CCN1C(=O)[C@H]2[C@H]3CN=C(SCc4ccc(C)cc4)N3[C@@](C)(C(=O)OC)[C@H]2C1=O	·	–	·	–	·	·
Cc1cc(OCC(=O)NCCCN2CCCC2=O)c2c(C)c(C)c(=O)oc2c1	–	–	–	80	+	+
CCOC(=O)CCc1c(C)c2ccc(OC(C)C(=O)OCC)c(C)c2oc1=O (configuration not stated)	–	–	–	51.2	54.6	44.2
CC(OC(=O)CN1C(=O)c2ccccc2C1=O)C(=O)NC1CCCCC1C (configuration not stated)	–	–	–	–	·	·
